Experimental data reported in PubChem BioAssay.
Calls of active or inactive are those of the source.

Columns and labels:
[1] = small molecules captured by biotinylated probe aFSTL3 – biochemical, small-molecule microarray, fluorescence 635/667, stem cell growth factor project, primary screen (AID 1064); conditions: higher = more signal;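 also: measures binding of the biotinylated anti-FSTL3 antibody to printed compounds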
[2] = binders from COS7 lysate, DM2A8 probe, primary screen, torsin A project, cell lysate, small-molecule microarray, fluorescence 635/667 (AID 1065); conditions: higher = more signal, COS7 lysate expressing mutant human TOR1A
[3] = small molecules captured by biotinylated probe aFGF2 – biochemical, small-molecule microarray, fluorescence 635/667, stem cell growth factor project, primary screen (AID 1067); conditions: higher = more signal;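 also: measures binding of biotinylated aFGF2 protein to printed compounds on slides; z-score merges feature fluorescence and signal-to-noise across triplicate slides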
[4] = small molecules captured by biotinylated probe aFGF10 – biochemical, small-molecule microarray, fluorescence 635/667, stem cell growth factor project, primary screen (AID 1071); conditions: higher = more signal;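 also: score merges 667 nm spot intensity and signal to noise from triplicate slides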
[5] = target: Neurogenic locus notch homolog protein 2 (Homo sapiens) (UniProt Q04721); assay: small molecules binding Notch2 protein – biochemical, small-molecule microarray, 635 nm fluorescence, stem cell growth factors, primary screen (AID 1073); conditions: higher = more signal
[6] = target: Pro-neuregulin-1, membrane-bound isoform (Homo sapiens) (UniProt Q02297); assay: small molecules binding neuregulin-1 protein – biochemical, small-molecule microarray, fluorescence 635/667, psychiatric disease protein project, primary screen (AID 1075); conditions: NRG1 binding, 635 nm fluorescence, higher = more signal;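 also: score combines 667 nm spot fluorescence with signal to noise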
[7] = tested on: Neuregulin-1 EGF-like domain; assay: small molecules binding NRG1 EGF domain – biochemical, small-molecule microarray, 635 nm fluorescence, primary screen (AID 1081); conditions: higher = more signal;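 also: binding of the protein to compounds printed on small-molecule microarray slides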
[8] = FRG1 expression reporter modulators in myotubes – cell-based, C2C12 myotubes, firefly/Renilla luciferase, luminescence, FRG1 inhibition for FSHD, primary screen (AID 1084); conditions: FRG1 promoter luciferase, higher = more signal, called active from +8 up or from −8 down
[9] = small molecules captured by biotinylated probe aFST – biochemical, small-molecule microarray, fluorescence 635/667, stem cell growth factor project, primary screen (AID 1086); conditions: higher = more signal;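 also: score merges 667 nm fluorescence with signal-to-noise of each printed compound spot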
[10] = binders of probe aHhip on microarray, primary screen, stem cell growth factor project, biochemical, small-molecule microarray, fluorescence 635/667 (AID 1087); conditions: higher = more signal;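 also: score merges spot fluorescence at 667nm with spot signal to noise ratio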

Pro-neuregulin-1, membrane-bound isoform (Homo sapiens), sequence (Q02297 whole entry, looked up, the tested form may be a part, canonical isoform): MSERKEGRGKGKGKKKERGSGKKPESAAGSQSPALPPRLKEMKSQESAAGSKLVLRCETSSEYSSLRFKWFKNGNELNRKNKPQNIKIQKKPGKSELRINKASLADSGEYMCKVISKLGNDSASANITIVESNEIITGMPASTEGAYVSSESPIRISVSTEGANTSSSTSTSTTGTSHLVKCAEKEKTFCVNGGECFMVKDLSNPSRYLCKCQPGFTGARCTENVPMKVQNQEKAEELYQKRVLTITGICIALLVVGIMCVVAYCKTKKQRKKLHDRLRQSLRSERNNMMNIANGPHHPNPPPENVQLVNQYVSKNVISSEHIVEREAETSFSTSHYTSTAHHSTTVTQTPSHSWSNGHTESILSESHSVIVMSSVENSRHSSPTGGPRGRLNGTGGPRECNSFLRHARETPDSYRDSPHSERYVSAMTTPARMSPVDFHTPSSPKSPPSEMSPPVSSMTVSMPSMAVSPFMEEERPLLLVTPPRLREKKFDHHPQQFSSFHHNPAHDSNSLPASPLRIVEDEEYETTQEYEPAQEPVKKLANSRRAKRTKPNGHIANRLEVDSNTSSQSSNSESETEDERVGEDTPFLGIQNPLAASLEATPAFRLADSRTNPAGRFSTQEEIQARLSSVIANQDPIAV
Neurogenic locus notch homolog protein 2 (Homo sapiens), sequence (Q04721 whole entry, looked up, canonical isoform): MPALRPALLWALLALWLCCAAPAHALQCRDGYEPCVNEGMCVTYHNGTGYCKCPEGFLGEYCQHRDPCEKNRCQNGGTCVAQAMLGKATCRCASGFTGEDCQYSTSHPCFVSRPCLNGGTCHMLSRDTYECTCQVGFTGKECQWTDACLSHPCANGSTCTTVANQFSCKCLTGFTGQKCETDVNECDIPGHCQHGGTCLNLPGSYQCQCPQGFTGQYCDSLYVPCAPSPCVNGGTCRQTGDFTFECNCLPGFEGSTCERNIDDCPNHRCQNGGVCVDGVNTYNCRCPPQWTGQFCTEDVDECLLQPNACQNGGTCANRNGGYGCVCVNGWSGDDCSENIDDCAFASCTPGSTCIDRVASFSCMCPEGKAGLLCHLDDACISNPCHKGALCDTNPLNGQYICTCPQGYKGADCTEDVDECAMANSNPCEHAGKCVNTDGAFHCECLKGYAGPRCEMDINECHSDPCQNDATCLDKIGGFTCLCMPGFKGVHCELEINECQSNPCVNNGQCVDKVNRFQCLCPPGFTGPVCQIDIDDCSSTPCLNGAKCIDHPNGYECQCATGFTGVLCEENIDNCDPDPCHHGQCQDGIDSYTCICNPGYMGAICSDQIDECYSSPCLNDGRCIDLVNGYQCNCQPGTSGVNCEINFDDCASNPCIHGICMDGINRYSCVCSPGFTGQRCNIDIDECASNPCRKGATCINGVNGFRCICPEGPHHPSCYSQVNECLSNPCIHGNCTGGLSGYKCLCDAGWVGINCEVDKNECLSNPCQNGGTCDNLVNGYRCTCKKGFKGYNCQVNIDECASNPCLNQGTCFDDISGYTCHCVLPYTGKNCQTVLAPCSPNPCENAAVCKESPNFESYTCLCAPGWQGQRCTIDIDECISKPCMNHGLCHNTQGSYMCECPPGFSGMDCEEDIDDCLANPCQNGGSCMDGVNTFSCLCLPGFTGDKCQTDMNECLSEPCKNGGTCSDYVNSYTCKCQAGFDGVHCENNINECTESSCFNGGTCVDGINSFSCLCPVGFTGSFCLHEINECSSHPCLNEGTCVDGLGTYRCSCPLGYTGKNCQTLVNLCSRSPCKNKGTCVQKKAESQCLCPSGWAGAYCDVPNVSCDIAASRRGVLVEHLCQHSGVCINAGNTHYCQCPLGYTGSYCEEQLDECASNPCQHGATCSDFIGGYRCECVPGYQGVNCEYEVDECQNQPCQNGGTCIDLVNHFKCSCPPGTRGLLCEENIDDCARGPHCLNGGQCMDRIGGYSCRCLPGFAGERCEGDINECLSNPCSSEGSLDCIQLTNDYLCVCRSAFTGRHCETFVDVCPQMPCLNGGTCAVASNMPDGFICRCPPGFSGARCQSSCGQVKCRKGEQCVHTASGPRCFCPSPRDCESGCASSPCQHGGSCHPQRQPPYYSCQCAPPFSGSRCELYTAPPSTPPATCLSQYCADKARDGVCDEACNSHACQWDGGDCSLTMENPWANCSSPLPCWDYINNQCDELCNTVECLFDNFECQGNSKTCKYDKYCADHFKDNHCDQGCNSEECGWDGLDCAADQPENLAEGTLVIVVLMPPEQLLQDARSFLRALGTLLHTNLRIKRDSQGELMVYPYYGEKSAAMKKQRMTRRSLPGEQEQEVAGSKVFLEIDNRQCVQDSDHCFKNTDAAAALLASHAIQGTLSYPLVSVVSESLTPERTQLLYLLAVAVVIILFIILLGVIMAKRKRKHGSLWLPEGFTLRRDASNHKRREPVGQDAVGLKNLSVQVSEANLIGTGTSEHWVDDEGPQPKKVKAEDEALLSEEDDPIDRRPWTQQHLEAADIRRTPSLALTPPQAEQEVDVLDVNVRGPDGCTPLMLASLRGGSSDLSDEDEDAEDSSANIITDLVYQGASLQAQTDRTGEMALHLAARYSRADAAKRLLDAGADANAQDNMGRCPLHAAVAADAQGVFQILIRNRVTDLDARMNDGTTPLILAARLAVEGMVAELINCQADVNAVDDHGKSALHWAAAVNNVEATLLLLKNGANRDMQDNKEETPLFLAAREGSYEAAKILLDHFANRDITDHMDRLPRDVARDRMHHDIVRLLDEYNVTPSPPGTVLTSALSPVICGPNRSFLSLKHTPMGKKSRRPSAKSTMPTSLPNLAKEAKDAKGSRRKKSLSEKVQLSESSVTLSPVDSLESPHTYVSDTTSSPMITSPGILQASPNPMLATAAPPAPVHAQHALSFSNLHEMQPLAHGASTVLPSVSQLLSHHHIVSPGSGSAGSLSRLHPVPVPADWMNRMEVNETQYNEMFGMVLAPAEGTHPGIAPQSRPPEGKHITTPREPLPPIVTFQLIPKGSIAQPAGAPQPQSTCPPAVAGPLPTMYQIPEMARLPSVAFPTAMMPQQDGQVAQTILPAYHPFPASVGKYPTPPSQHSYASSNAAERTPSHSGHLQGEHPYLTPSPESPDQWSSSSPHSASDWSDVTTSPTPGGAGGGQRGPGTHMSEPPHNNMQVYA

Compound | composite z-score [1] | composite z-score [2] | composite z-score [3] | composite z-score [4] | composite z-score [5] | composite z-score [6] | composite z-score [7] | z-score [8] | composite z-score [9] | composite z-score [10]
COc1cc2c(cc1OC)CN(C(=O)[C@@H]1[C@H]3C(=O)O[C@H](c4ccccc4)[C@H](c4ccccc4)N3[C@H](c3ccc(O)cc3)[C@@]13C(=O)Nc1ccc(C#CCCO)cc13)CC2 | -0.281 | 0.0865 | -0.0962 | 0.658 | 0.711 | 1.39 | 1.17 | -0.101 (inactive) | 0.628 | -0.201
CC(C)(C)OC(=O)CC[C@]12N=C(c3ccc(OCCCO)cc3)O[C@H]1c1ccccc1N(Cc1ccccc1)C2=O | 0.555 | 0.178 | 0.0436 | 0.329 | 0.0567 | 0.457 | 1.13 | -1.7 (inactive) | 0.259 | -0.187
COc1ccc(C#Cc2ccc3c(c2)[C@]2(C(=O)N3)[C@H](C(=O)Nc3nc4ccccc4s3)[C@H]3C(=O)O[C@H](c4ccccc4)[C@H](c4ccccc4)N3[C@@H]2c2ccccc2OCCO)cc1 | -0.0541 | 0.125 | -0.024 | 0.313 | 0.98 | 0.907 | 0.919 | 0.716 (inactive) | 0.723 | 0.176
C=CCNC(=O)[C@@H]1[C@H]2C(=O)O[C@H](c3ccccc3)[C@H](c3ccccc3)N2[C@H](c2ccc(OCCO)cc2)[C@@]12C(=O)N(C(=O)OCCOC)c1ccc(C#CCCO)cc12 | -0.209 | -0.28 | -0.0203 | 0.508 | 1.33 | 1.24 | 1.19 | -0.0789 (inactive) | 0.273 | -0.164
COc1ccc(C(O)C2C=CC3C(=O)N(c4ccccc4)C(=O)C3N2Nc2ccc(C(C)C)cc2)c2ccccc12 (stereo not given) | -0.0766 | 0.309 | 0.0442 | 0.7 | 1.59 | 1.49 | 1.16 | -1.31 (inactive) | 1.83 | -0.148
COc1ccc([Si](C)(C)[C@H]2[C@H](CCO)O[C@@]3(C(=O)N(Cc4ccccc4)c4ccc(N5C(=O)c6ccccc6Oc6ccccc65)cc43)[C@@H]2C)cc1 | 0.342 | -0.393 | -0.0591 | 0.606 | -0.0653 | 0.777 | 0.79 | -1.55 (inactive) | -0.0173 | -0.169
COc1cc2c(cc1O)C(c1ccc(CN3CCCC3)cc1)N(C)CC2 (stereo not given) | -1.13 | -0.77 | -0.148 | 0.0711 | -0.101 | 2.19 | 1.07 | -0.426 (inactive) | -0.382 | -0.81
CCOC(=O)C[C@H]1[C@H](OC(=O)c2ccccc2-c2ccccc2)[C@@H](NC(=O)c2ccccc2)c2cc(OCCCO)ccc2N1C(=O)c1ccccc1 | -0.304 | 0.0919 | -0.0885 | 0.585 | 0.494 | 0.127 | 0.0357 | 0.0899 (inactive) | 0.0801 | 0.0274
C=C[C@H](C)[C@H](OC(=O)Nc1ccc(OC)cc1)c1ccc(OCCO)cc1 | 0.284 | -0.294 | -0.181 | -1.65 | -1.34 | -0.154 | 0.834 | 3.14 (inactive) | -0.635 | -0.0173
O=C1C2C=CC(C(O)c3ccc(I)cc3)N(Nc3ccccc3)C2C(=O)N1c1ccccc1 (stereo not given) | 0.996 | 0.404 | 0.106 | 0.368 | 1.54 | 2.13 | 1.22 | -1.92 (inactive) | 1.27 | -0.0988
[N-]=[N+]=NCc1ccccc1C[C@]1(C(=O)N2CCOCC2)COC(c2ccc(OCCCO)cc2)=N1 | 0.518 | 0.456 | 0.083 | 0.973 | 0.626 | 1.02 | 1.24 | -2.87 (inactive) | 0.73 | -0.0237
CC(C)C(=C=CC[C@@H](O)c1cccc(OCCO)c1)C[C@@H](O)COCc1ccccc1 | -0.0972 | -0.254 | -0.0835 | 0.45 | -0.554 | -0.0802 | -0.547 | -2.12 (inactive) | 0.182 | -0.188
O=C(NCCN1CCOCC1)[C@@H]1c2ccccc2C(=O)N(Cc2ccccc2)[C@H]1c1ccc(CO)cc1 | 0.39 | -0.334 | -0.175 | -0.961 | -0.913 | 1.77 | 1.1 | -0.508 (inactive) | -0.0557 | -0.312
COc1ccc(C(O)C2C=CC3C(=O)N(c4ccccc4)C(=O)C3N2Nc2ccccc2F)cc1 (stereo not given) | 0.109 | 0.67 | -0.0747 | -0.0293 | 1.4 | 1.8 | 1.18 | 0.425 (inactive) | 0.115 | -0.0296
COC(=O)[C@@]1(Cc2ccc(F)cc2)[C@H]2c3cc(C(=O)N4CCCC4)n(CC4CC4)c3C[C@H]2CN1C(=O)c1ccccc1 | 0.349 | 0.149 | 0.0274 | 0.427 | 1.72 | 2.05 | 1.06 | 0.108 (inactive) | 1.61 | 0.0274
C=CCC(OC(C)=O)[C@@H]1[C@@H](N(Cc2ccc(-c3ccccc3)cc2)C(=O)Cc2ccc(F)cc2)c2cc(OCCCO)ccc2N1C(=O)Cc1ccc2ccccc2c1 (stereo not given in full) | -0.0873 | -0.286 | -0.0271 | -0.214 | -0.821 | -0.0447 | -0.84 | 0.0197 (inactive) | 0.252 | -0.0047
COCCOC(=O)N1C(=O)[C@@]2(c3cc(C#CC4=CCCCC4)ccc31)[C@H](c1ccc(O)cc1)N1[C@H](c3ccccc3)[C@H](c3ccccc3)OC(=O)[C@H]1[C@@H]2C(=O)NC[C@H](O)c1ccccc1 | -0.217 | 0.167 | 0.0059 | 0.824 | 1.18 | 1.3 | 1.2 | 0.675 (inactive) | 0.443 | -0.174

Compound | composite z-score [1] | composite z-score [2] | composite z-score [3] | composite z-score [4] | composite z-score [5] | composite z-score [6] | composite z-score [7] | z-score [8] | composite z-score [9] | composite z-score [10]
C=C(COC)C(=O)CC[C@@H](OC(=O)c1cccnc1)c1ccccc1OCCO | 0.403 | 1.66 | -0.122 | 0.276 | -0.427 | 0.754 | 0.655 | 0.0248 (inactive) | 0.327 | 0.0176
CC1CC/C=C\[C@H]2OC34C=CCN(CCN5CCOCC5)C(=O)[C@H]3N(C(C)CO)C(=O)[C@@H]4C2C(=O)O1 (stereo not given in full) | -0.246 | -1.61 | -0.125 | -0.467 | -0.939 | -1.14 | 0.737 | -0.203 (inactive) | -0.311 | -0.0672
CN1C(=O)C2C=CC(C(O)c3ccc(F)cc3)N(NC(=O)OC(C)(C)C)C2C1=O (stereo not given) | -0.179 | -0.598 | 0.0505 | 0.257 | 1 | 1.68 | 1.38 | 0.186 (inactive) | 0.734 | -0.0464
CCCC=C(CCC)[C@@H](NS(=O)(=O)c1cccc2cccnc12)c1ccc(-c2ccccc2)cc1 | -0.245 | 0.185 | 0.103 | 0.91 | 1.66 | 1.08 | 0.898 | 2 (inactive) | 1.41 | -0.0417
CS(=O)(=O)CCOC(=O)C1=CC(CCCO)=CC(C2CC2)N(Cc2cccc(OC(F)(F)F)c2)C=C1C(=O)OCCS(C)(=O)=O (stereo not given) | -0.527 | 0.314 | -0.0734 | 0.147 | -0.116 | 1.07 | 0.897 | 0.677 (inactive) | 0.0187 | -0.0994
O=C1C2C=CC(C(O)C=Cc3ccc([N+](=O)[O-])cc3)N(Nc3ccccc3)C2C(=O)N1c1ccccc1 (stereo not given) | -0.134 | -0.0552 | 0.183 | 0.995 | 1.59 | 1.7 | 0.967 | -0.028 (inactive) | 1.22 | -0.0237
COc1cc(NN2C(C(O)C3CCCCC3)C=CC3C(=O)N(C)C(=O)C32)cc(OC)c1OC (stereo not given) | 0.322 | 0.054 | 0.162 | 0.306 | 1.59 | 1.65 | 1.21 | 0.391 (inactive) | 0.479 | 0.0877
COC(=O)C1N=C(c2ccc(OCCCO)cc2)N(c2ccccc2)O1 (stereo not given) | 0.397 | 0.148 | -0.0189 | 1.17 | 1.54 | 1.1 | 0.913 | 2.35 (inactive) | 0.897 | -0.317
COc1ccc([Si](C)(C)[C@H]2[C@H](CC(=O)N3Cc4ccccc4C[C@H]3CO)O[C@@]3(C(=O)N(Cc4ccc(N5C(=O)c6cccc7cccc5c67)cc4)c4ccccc43)[C@@H]2C)cc1 | -0.0494 | 0.245 | -0.0953 | 0.329 | 0.393 | 1.73 | 1.17 | -4.44 (inactive) | 1.07 | 0.61
COC(=O)[C@@]1(Cc2ccccc2CN=[N+]=[N-])N=C(c2ccc(OCCCO)cc2)O[C@H]1c1ccccc1CN=[N+]=[N-] | 0.629 | -0.43 | -0.0457 | 0.0746 | -0.733 | 0.846 | 1.22 | -1.23 (inactive) | -0.574 | -0.226
CN1C(=O)C2C(C1=O)C1C=C(CCCO)C2C(C2CC2)N1Cc1cc2c(cc1Br)OCO2 (stereo not given) | 0.454 | 0.919 | -0.141 | 0.271 | 0.713 | 1.24 | 1.29 | -0.999 (inactive) | 0.252 | -0.201
CN1C(=O)C2C=CC(C(O)c3cc(C(F)(F)F)cc(C(F)(F)F)c3)N(NC(=O)OC(C)(C)C)C2C1=O (stereo not given) | 0.153 | 0.324 | -0.0169 | 0.577 | 1.67 | 2.01 | 1.03 | 1.07 (inactive) | 1.52 | -0.0296
O=C1NC(=O)C2C1C=CC(C(O)c1ccccn1)N2Nc1ccc(Cl)cc1Cl (stereo not given) | -0.0358 | -0.0795 | -0.0132 | 0.895 | 1.16 | 1.36 | 0.626 | 0.362 (inactive) | 0.737 | 0.154
COCC1C2CC[C@H]3C(OCc4ccc(OC)cc4)OC[C@]4(C)[C@H]3C2=C(CN4C(=O)OC(C)(C)C)[C@H](C)C1COC (stereo not given in full) | -0.163 | 0.0867 | 0.142 | 1.09 | 1.72 | 1.73 | 1.18 | -0.31 (inactive) | 0.993 | -0.164
Cc1ccc(C(C)CC(O)C2C=CC3C(=O)N(c4ccccc4)C(=O)C3N2Nc2ccc(C#N)cc2)o1 (stereo not given) | 0.0794 | -0.28 | 0.0489 | 0.954 | 1.7 | 1.88 | 1.08 | -0.629 (inactive) | 0.998 | -0.283
CC(C)C(=C=CC[C@H](O)c1cccc(OCCO)c1)CCO | -0.068 | 1.33 | -0.0937 | -0.194 | -0.379 | -0.356 | -0.403 | 0.163 (inactive) | -0.045 | -0.287
